{
  "source": "paper PMC9911399",
  "about": "“Two distinct binding modes provide the RNA-binding protein RbFox with extraordinary sequence specificity”",
  "binders": {"B1": {"name": "UAAGUGG (DNA:RNA)", "RNA": "GGGAGACCGGAAUUCAGAUUGUCCUAAGUGGUUAAAUCCCGUCGUAGCCACCA", "DNA 1": "CAATCTGAATTCCGGTCTCCC", "DNA 2": "TGGTGGCTACGACGGGATT"}, "B2": {"name": "GUUAAGA (DNA:RNA)", "RNA": "B1 RNA with U25G, A26U, A27U, G28A, U29A, G31A", "DNA 1": "CAATCTGAATTCCGGTCTCCC", "DNA 2": "TGGTGGCTACGACGGGATT"}, "B3": {"name": "CUGGUCU (DNA:RNA)", "RNA": "B1 RNA with U25C, A26U, A27G, G30C, G31U", "DNA 1": "CAATCTGAATTCCGGTCTCCC", "DNA 2": "TGGTGGCTACGACGGGATT"}, "B4": {"name": "GUGGGUC (DNA:RNA)", "RNA": "B1 RNA with U25G, A26U, A27G, U29G, G30U, G31C", "DNA 1": "CAATCTGAATTCCGGTCTCCC", "DNA 2": "TGGTGGCTACGACGGGATT"}, "B5": {"name": "UGGUCUU (DNA:RNA)", "RNA": "B1 RNA with A26G, A27G, G28U, U29C, G30U, G31U", "DNA 1": "CAATCTGAATTCCGGTCTCCC", "DNA 2": "TGGTGGCTACGACGGGATT"}, "B6": {"name": "UGGGGUC (DNA:RNA)", "RNA": "B1 RNA with A26G, A27G, U29G, G30U, G31C", "DNA 1": "CAATCTGAATTCCGGTCTCCC", "DNA 2": "TGGTGGCTACGACGGGATT"}, "B7": {"name": "UGGGUCU (DNA:RNA)", "RNA": "B1 RNA with A26G, A27G, G30C, G31U", "DNA 1": "CAATCTGAATTCCGGTCTCCC", "DNA 2": "TGGTGGCTACGACGGGATT"}, "B8": {"name": "CUGGGUC (DNA:RNA)", "RNA": "B1 RNA with U25C, A26U, A27G, U29G, G30U, G31C", "DNA 1": "CAATCTGAATTCCGGTCTCCC", "DNA 2": "TGGTGGCTACGACGGGATT"}, "B9": {"name": "CAUUGUG (DNA:RNA)", "RNA": "B1 RNA with U25C, A27U, G28U, U29G, G30U", "DNA 1": "CAATCTGAATTCCGGTCTCCC", "DNA 2": "TGGTGGCTACGACGGGATT"}, "B10": {"name": "GGUCGAG (DNA:RNA)", "RNA": "B1 RNA with U25G, A26G, A27U, G28C, U29G, G30A", "DNA 1": "CAATCTGAATTCCGGTCTCCC", "DNA 2": "TGGTGGCTACGACGGGATT"}, "B11": {"name": "AGGUCCC (DNA:RNA)", "RNA": "GGGAGACCGGAAUUCAGAUUGUCCAGGUCCCUUAAAUCCCGUCGUAGCCACCA", "DNA 1": "CAATCTGAATTCCGGTCTCCC", "DNA 2": "TGGTGGCTACGACGGGATT"}, "B12": {"name": "UGUUAAA (DNA:RNA)", "RNA": "B11 RNA with A25U, G27U, C29A, C30A, C31A", "DNA 1": "CAATCTGAATTCCGGTCTCCC", "DNA 2": "TGGTGGCTACGACGGGATT"}, "B13": {"name": "UGUUUUU (DNA:RNA)", "RNA": "B11 RNA with A25U, G27U, C29U, C30U, C31U", "DNA 1": "CAATCTGAATTCCGGTCTCCC", "DNA 2": "TGGTGGCTACGACGGGATT"}, "B14": {"name": "UGCUGUG (DNA:RNA)", "RNA": "B11 RNA with A25U, G27C, C29G, C30U, C31G", "DNA 1": "CAATCTGAATTCCGGTCTCCC", "DNA 2": "TGGTGGCTACGACGGGATT"}, "B15": {"name": "CCUGCUG (DNA:RNA)", "RNA": "B1 RNA with U25C, A26C, A27U, U29C, G30U", "DNA 1": "CAATCTGAATTCCGGTCTCCC", "DNA 2": "TGGTGGCTACGACGGGATT"}, "B16": {"name": "UGUUUGU (DNA:RNA)", "RNA": "B1 RNA with A26G, A27U, G28U, G31U", "DNA 1": "CAATCTGAATTCCGGTCTCCC", "DNA 2": "TGGTGGCTACGACGGGATT"}, "B17": {"name": "UGUGUUG (DNA:RNA)", "RNA": "B1 RNA with A26G, A27U, G30U", "DNA 1": "CAATCTGAATTCCGGTCTCCC", "DNA 2": "TGGTGGCTACGACGGGATT"}, "B18": {"name": "UGUCGUU (DNA:RNA)", "RNA": "B11 RNA with A25U, G27U, U28C, C29G, C30U, C31U", "DNA 1": "CAATCTGAATTCCGGTCTCCC", "DNA 2": "TGGTGGCTACGACGGGATT"}, "B19": {"name": "CGUUUGA (DNA:RNA)", "RNA": "B11 RNA with A25C, G27U, C29U, C30G, C31A", "DNA 1": "CAATCTGAATTCCGGTCTCCC", "DNA 2": "TGGTGGCTACGACGGGATT"}, "B20": {"name": "UGUGUUU (DNA:RNA)", "RNA": "B1 RNA with A26G, A27U, G30U, G31U", "DNA 1": "CAATCTGAATTCCGGTCTCCC", "DNA 2": "TGGTGGCTACGACGGGATT"}, "B21": {"name": "UGUGUGU (DNA:RNA)", "RNA": "B1 RNA with A26G, A27U, G31U", "DNA 1": "CAATCTGAATTCCGGTCTCCC", "DNA 2": "TGGTGGCTACGACGGGATT"}, "B22": {"name": "UGUUUGA (DNA:RNA)", "RNA": "B1 RNA with A26G, A27U, G28U, G31A", "DNA 1": "CAATCTGAATTCCGGTCTCCC", "DNA 2": "TGGTGGCTACGACGGGATT"}, "B23": {"name": "CUGUGUU (DNA:RNA)", "RNA": "B11 RNA with A25C, G26U, C29G, C30U, C31U", "DNA 1": "CAATCTGAATTCCGGTCTCCC", "DNA 2": "TGGTGGCTACGACGGGATT"}},
  "note": "Residue numbers refer to the chain shown, from its start. Whole data set: some 16,000 sequences, median “ka relative to ugcaugu” near 0.0091, cut for the highest 2% near 0.032. The sample as a whole holds a higher share of the highest values than the screen did.",
  "data": [
    {"target": "T1, RBFOX1 RRM (Homo sapiens, UniProt Q9NWB1 109-208)", "T1 sequence": "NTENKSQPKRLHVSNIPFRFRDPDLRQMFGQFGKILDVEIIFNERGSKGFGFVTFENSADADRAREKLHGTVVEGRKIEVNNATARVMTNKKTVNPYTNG", "assay": "EMSA; HiTS-Eq, 1 nM pool, 10 min; buffer printed only for the single-RNA assays: 10 mM Tris pH 7.5, 150 mM NaCl, 3.4 mM EDTA, 0.001% NP-40, 30 C", "details": "tags: His6 N-terminal (pET28a); label: 5' 32P", "in_short": "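Purified RbFox RRM (wild type or mutant) was equilibrated for 10 min in 50 µL with 1 nM of a 5′-radiolabelled pool of RNA with 7 randomized nucleotides, its flanks annealed to DNA oligonucleotides, across increasing protein concentrations. Free RNA was separated by 8% native PAGE, excised, reverse-transcribed, PCR-barcoded and sequenced on an Illumina HiSeq 2500. Relative association constants came from read-count changes of each variant against the control reaction, normalised to the cognate motif.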", "values": [
      {"binder": "B1", "binding signal": "0.00934 KA relative to UGCAUGU"},
      {"binder": "B2", "binding signal": "0.012 KA relative to UGCAUGU"},
      {"binder": "B3", "binding signal": "0.0225 KA relative to UGCAUGU"},
      {"binder": "B4", "binding signal": "0.0192 KA relative to UGCAUGU"},
      {"binder": "B5", "binding signal": "0.0179 KA relative to UGCAUGU"},
      {"binder": "B6", "binding signal": "0.0387 KA relative to UGCAUGU"},
      {"binder": "B7", "binding signal": "0.0375 KA relative to UGCAUGU"},
      {"binder": "B8", "binding signal": "0.0291 KA relative to UGCAUGU"},
      {"binder": "B9", "binding signal": "0.0157 KA relative to UGCAUGU"},
      {"binder": "B10", "binding signal": "0.0142 KA relative to UGCAUGU"},
      {"binder": "B11", "binding signal": "0.00339 KA relative to UGCAUGU"},
      {"binder": "B12", "binding signal": "0.0109 KA relative to UGCAUGU"},
      {"binder": "B13", "binding signal": "0.0221 KA relative to UGCAUGU"},
      {"binder": "B14", "binding signal": "0.0347 KA relative to UGCAUGU"},
      {"binder": "B15", "binding signal": "0.0192 KA relative to UGCAUGU"},
      {"binder": "B16", "binding signal": "0.0434 KA relative to UGCAUGU"},
      {"binder": "B17", "binding signal": "0.0299 KA relative to UGCAUGU"},
      {"binder": "B18", "binding signal": "0.021 KA relative to UGCAUGU"},
      {"binder": "B19", "binding signal": "0.0182 KA relative to UGCAUGU"},
      {"binder": "B20", "binding signal": "0.0186 KA relative to UGCAUGU"},
      {"binder": "B21", "binding signal": "0.0346 KA relative to UGCAUGU"},
      {"binder": "B22", "binding signal": "0.0341 KA relative to UGCAUGU"},
      {"binder": "B23", "binding signal": "0.0207 KA relative to UGCAUGU"}
    ]}
  ]
}
